Data on 6 compounds can be found in ChEMBL document CHEMBL2218924, “A broad activity screen in support of a chemogenomic map for kinase signalling research and drug discovery” (Biochem J, 2013).

For assay [1], the target named is T1, Rhodopsin kinase GRK7 (Homo sapiens) (UniProt Q8WTQ7).
T1 sequence (whole entry): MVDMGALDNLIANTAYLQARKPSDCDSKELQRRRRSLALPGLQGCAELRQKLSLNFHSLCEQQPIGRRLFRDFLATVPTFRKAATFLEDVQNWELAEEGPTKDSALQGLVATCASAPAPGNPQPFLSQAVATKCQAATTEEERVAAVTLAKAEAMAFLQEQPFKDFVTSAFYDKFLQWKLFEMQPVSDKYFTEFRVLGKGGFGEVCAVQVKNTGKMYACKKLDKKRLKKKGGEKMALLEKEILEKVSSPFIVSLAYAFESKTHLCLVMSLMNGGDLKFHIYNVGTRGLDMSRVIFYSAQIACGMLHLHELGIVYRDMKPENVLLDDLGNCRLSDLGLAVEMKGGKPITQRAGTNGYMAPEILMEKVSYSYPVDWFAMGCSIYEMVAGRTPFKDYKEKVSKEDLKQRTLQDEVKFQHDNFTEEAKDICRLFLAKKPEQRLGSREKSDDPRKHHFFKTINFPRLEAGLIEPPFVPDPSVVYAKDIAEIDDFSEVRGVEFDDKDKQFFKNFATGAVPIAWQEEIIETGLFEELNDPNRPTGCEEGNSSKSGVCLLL
The settings on record: at 10 µM.

The target in assay [2] is Glycogen synthase kinase-3 beta (Homo sapiens) (UniProt P49841). The following applies: at 1 µM.
Assay [3] addresses Homeodomain-interacting protein kinase 1 (Homo sapiens) (UniProt Q86Z02). The following applies: at 1 µM.
The target is the same in assay [4]. The settings on record: at 10 µM.
For assay [5], the target named is Homeodomain-interacting protein kinase 2 (Homo sapiens) (UniProt Q9H2X6). The settings on record: at 1 µM.
Sequence of Homeodomain-interacting protein kinase 2 (Homo sapiens) (Q9H2X6 whole entry, looked up): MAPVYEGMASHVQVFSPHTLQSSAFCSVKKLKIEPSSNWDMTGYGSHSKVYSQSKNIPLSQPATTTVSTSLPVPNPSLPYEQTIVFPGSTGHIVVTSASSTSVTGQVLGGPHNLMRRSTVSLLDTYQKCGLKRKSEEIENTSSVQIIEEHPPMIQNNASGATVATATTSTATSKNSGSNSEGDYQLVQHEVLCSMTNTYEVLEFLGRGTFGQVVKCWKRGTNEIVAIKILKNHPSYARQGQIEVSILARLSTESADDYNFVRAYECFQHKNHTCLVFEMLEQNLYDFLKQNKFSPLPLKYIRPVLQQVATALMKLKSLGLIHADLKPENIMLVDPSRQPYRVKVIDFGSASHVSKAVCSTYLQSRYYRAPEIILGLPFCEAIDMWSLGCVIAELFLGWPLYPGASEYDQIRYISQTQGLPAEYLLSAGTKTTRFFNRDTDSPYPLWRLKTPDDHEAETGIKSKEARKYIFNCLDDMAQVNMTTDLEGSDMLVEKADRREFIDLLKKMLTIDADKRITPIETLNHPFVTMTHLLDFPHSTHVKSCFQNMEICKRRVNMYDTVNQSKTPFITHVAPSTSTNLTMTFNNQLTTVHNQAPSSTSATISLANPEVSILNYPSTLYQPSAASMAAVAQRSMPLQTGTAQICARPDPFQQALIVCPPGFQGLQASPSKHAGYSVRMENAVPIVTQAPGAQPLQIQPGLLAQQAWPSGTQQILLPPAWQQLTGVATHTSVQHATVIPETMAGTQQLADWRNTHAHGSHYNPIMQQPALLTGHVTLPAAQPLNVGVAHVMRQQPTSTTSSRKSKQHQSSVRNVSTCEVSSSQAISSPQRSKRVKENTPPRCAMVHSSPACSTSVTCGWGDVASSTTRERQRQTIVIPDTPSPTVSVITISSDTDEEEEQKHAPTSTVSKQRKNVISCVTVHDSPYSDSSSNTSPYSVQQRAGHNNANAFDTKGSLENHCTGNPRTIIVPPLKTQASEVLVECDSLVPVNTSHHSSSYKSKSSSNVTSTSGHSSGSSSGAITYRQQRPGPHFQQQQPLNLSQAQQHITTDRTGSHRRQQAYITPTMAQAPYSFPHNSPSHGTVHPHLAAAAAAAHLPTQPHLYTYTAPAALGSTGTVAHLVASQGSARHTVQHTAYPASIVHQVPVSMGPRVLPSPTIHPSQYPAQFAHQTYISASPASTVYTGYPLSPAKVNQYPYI
Assay [6] has the same target. The following applies: at 10 µM.
Assay [7] addresses Homeodomain-interacting protein kinase 3 (Homo sapiens) (UniProt Q9H422). The settings on record: at 1 µM.
The target is the same in assay [8]. The following applies: at 10 µM.
Assay [9] addresses T2, Serine/threonine-protein kinase haspin (Homo sapiens) (UniProt Q8TF76).
T2 sequence (whole entry): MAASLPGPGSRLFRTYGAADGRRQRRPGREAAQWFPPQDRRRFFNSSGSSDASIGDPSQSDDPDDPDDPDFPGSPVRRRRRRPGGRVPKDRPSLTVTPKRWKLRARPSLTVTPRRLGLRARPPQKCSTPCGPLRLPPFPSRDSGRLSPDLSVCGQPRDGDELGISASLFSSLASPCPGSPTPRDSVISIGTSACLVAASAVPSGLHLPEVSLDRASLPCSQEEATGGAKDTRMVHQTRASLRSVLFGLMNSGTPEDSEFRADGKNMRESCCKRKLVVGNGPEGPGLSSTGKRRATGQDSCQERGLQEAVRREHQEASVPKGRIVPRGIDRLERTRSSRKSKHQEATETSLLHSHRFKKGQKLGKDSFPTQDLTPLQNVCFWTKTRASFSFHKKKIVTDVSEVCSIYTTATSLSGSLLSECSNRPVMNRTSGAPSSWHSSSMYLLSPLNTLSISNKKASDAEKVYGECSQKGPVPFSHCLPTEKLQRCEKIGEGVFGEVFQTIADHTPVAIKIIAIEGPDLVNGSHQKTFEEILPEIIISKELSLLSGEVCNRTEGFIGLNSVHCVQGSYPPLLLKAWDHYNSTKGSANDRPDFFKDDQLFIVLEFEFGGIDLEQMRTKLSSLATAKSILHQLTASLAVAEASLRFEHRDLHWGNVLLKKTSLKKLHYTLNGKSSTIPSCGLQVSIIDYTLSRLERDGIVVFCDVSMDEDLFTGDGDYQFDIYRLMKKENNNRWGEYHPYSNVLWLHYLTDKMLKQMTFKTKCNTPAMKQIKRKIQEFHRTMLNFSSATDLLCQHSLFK
The settings on record: at 1 µM.

In assay [10] the target is T2, Serine/threonine-protein kinase haspin (Homo sapiens). The following applies: at 10 µM.
Assay [11] concerns the target Tyrosine-protein kinase HCK (Homo sapiens) (UniProt P08631). The following applies: at 1 µM.
For assay [12] the target is unchanged. The settings on record: at 10 µM.
The target is the same in assay [13]. The following applies: at 1 µM. This is another data set of the same source.
Assay [14] shares this target. The settings on record: at 10 µM. This is another data set of the same source.
Assay [15] has as its target Insulin-like growth factor 1 receptor (Homo sapiens) (UniProt P08069). The settings on record: at 1 µM.
The target is the same in assay [16]. The settings on record: at 10 µM.
Assay [17] concerns the target T3, Protein kinase C zeta type (Homo sapiens) (UniProt Q05513).
T3 sequence (whole entry): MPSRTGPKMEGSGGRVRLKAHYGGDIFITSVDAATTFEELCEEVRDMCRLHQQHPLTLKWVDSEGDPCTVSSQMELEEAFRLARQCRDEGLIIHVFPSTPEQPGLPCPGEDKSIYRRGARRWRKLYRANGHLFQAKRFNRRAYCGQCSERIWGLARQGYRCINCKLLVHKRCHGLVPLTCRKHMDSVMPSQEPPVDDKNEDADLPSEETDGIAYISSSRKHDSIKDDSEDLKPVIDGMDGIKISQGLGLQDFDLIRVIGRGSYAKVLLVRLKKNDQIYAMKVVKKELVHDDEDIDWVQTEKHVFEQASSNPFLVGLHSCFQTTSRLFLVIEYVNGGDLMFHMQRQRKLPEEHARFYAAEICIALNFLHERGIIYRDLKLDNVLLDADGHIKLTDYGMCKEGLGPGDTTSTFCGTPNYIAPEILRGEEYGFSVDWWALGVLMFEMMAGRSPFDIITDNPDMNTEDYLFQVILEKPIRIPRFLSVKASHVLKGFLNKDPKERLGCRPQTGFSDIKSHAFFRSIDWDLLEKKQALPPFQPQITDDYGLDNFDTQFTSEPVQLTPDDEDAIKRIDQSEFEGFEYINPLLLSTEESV
The settings on record: at 10 µM.

Assay [18] has as its target Glycogen synthase kinase-3 alpha (Homo sapiens) (UniProt P49840). The following applies: at 1 µM.
For assay [19] the target is unchanged. The following applies: at 10 µM.
In assay [20] the target is Glycogen synthase kinase-3 beta (Homo sapiens) (UniProt P49841). The following applies: at 10 µM.

Sequence of Insulin-like growth factor 1 receptor (Homo sapiens) (P08069 31-736 limits assumed): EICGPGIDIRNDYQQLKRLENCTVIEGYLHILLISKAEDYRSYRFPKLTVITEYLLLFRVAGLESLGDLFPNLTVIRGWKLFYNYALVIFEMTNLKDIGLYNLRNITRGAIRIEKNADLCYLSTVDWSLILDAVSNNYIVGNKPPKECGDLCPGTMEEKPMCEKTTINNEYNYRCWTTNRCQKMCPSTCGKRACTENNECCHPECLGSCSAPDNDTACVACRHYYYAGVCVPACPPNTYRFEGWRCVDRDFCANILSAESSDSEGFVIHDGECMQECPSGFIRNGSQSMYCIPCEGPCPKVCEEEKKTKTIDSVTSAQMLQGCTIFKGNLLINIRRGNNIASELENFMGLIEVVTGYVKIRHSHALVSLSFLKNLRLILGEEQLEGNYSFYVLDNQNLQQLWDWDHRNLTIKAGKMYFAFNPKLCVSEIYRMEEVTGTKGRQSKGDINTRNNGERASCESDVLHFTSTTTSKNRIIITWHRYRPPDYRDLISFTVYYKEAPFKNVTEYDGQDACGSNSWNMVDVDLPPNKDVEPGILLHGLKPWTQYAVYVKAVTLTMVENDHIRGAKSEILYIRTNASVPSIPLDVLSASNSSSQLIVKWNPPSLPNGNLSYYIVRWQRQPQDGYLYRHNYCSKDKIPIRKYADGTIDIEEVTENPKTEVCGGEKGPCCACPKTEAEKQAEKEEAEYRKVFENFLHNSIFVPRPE
Sequence of Insulin-like growth factor 1 receptor (Homo sapiens) (P08069 741-1367 limits assumed): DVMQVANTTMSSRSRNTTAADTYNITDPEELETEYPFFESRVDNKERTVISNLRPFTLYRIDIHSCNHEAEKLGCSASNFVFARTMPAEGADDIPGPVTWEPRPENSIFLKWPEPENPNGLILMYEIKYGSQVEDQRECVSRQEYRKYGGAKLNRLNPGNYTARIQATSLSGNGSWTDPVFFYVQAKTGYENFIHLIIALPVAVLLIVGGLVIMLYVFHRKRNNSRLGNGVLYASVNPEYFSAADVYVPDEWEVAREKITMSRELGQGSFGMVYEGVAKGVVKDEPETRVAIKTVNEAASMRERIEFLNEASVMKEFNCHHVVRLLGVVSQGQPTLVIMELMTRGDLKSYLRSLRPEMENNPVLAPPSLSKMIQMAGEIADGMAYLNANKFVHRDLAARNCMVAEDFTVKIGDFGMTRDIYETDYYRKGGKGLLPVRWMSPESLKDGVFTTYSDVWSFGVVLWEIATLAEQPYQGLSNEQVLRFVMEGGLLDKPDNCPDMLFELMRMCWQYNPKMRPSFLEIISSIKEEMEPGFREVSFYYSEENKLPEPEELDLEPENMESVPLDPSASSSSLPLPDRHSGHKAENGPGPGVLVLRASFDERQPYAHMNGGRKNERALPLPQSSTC
Sequence of Homeodomain-interacting protein kinase 1 (Homo sapiens) (Q86Z02 whole entry, looked up): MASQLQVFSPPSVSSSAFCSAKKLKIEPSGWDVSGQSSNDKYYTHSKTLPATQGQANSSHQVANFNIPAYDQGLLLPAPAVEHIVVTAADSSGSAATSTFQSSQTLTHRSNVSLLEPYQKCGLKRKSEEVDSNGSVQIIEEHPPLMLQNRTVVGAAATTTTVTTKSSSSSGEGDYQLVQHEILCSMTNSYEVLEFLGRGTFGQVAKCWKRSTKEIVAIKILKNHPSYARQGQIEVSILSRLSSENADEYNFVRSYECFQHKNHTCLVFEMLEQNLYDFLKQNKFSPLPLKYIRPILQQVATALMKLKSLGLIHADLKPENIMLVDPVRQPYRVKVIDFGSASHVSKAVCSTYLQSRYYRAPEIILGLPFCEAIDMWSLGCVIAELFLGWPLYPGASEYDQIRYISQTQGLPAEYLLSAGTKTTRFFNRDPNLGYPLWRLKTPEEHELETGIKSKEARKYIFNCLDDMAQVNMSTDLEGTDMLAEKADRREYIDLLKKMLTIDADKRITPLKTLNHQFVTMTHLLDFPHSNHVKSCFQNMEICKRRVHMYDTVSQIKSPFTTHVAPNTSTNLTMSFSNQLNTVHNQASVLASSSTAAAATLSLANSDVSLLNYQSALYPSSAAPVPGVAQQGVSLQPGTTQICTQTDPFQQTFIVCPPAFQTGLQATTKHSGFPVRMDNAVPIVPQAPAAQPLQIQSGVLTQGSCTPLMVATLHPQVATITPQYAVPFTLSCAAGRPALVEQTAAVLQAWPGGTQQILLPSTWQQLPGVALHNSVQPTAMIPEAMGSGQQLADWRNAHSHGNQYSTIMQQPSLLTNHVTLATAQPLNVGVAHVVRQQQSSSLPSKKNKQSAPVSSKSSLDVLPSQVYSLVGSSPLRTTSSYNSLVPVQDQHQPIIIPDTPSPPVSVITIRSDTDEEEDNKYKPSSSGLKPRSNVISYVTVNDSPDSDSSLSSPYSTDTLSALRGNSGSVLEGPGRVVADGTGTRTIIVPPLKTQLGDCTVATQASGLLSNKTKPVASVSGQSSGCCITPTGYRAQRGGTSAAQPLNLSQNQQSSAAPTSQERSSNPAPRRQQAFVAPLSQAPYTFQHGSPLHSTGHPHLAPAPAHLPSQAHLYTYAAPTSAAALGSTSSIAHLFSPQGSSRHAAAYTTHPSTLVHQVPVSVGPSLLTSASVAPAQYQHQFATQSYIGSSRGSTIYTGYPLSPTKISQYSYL
Sequence of Glycogen synthase kinase-3 alpha (Homo sapiens) (P49840 2-483 limits assumed): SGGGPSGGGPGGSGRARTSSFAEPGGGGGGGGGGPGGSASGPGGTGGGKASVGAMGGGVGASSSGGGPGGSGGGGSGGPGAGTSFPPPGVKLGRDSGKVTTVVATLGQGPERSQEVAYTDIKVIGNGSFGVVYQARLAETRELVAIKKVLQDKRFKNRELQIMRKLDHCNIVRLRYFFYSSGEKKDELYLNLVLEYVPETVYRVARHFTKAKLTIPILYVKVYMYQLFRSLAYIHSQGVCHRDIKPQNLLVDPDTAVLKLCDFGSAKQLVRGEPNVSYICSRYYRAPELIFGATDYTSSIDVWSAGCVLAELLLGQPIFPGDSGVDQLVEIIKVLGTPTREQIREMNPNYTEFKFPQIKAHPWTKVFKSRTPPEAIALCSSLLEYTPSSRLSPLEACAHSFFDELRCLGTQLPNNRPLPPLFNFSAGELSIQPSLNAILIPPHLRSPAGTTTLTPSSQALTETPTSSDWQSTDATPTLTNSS
Sequence of Tyrosine-protein kinase HCK (Homo sapiens) (P08631 2-526 limits assumed): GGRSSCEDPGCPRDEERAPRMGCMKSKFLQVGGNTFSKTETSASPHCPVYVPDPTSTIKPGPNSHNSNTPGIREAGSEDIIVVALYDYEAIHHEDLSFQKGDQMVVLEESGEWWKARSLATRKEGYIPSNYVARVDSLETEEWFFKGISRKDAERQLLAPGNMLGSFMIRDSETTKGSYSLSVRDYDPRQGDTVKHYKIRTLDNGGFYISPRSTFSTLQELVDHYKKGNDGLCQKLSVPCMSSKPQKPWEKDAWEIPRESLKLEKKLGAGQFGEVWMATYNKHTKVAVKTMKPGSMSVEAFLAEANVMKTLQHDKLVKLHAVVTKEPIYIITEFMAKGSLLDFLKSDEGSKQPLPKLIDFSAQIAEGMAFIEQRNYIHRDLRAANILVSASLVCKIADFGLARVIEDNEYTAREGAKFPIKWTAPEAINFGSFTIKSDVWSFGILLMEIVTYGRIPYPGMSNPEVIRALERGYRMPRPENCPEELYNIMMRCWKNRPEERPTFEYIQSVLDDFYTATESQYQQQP

As for `c1ccc(-c2n[nH]cc2-c2ccnc3ccccc23)nc1`, the residual activity stood at 87% in assay [1]; 85% in assay [2]; 98% in assay [3]; 105% in assay [4]; 98% in [5]; 101% in [6]. Further, the residual activity in [7] was 100%; in assay [8] it was 98%; in [9], 71%; in [10], 49%; in [11] it was 86%; in assay [12] it was 72%. Also, the residual activity is 100% in assay [13]; 69% in assay [14]; 131% in [15]; 133% in [16]; 123% in assay [17].

As to `Oc1ccc(Nc2nc(-c3ccc(Cl)cc3)cs2)cc1`, the residual activity is 103% in assay [1]; 97% in assay [18]; 88% in [19]; 131% in assay [2]; 114% in [20]; 95% in assay [4]. Further, the residual activity was determined as 92% in assay [5]; 89% in [6]; 105% in assay [7]; 85% in assay [8]; 88% in assay [9]; 84% in [10]. Also, the residual activity in [11] worked out at 89%; in [12], 69%; in assay [13] it was 97%; in assay [14], 86%; in assay [15], 120%; in assay [16], 101%. The residual activity in assay [17] amounted to 87%.

Regarding `CO[C@H]1C[C@@H]2CC[C@@H](C)[C@@](O)(O2)C(=O)C(=O)N2CCCC[C@H]2C(=O)O[C@H]([C@H](C)C[C@@H]2CC[C@@H](O)[C@H](OC)C2)CC(=O)[C@H](C)/C=C(\C)[C@@H](O)[C@@H](OC)C(=O)[C@H](C)C[C@H](C)/C=C/C=C/C=C/1C`, the residual activity was 86% in assay [1]; 117% in assay [18]; 193% in [19]; 96% in assay [2]; 91% in [3]; 101% in assay [4]. Also, the residual activity is 103% in assay [5]; 99% in assay [6]; 91% in assay [7]; 110% in assay [8]; 86% in [9]; 106% in [10]. Besides, the residual activity came out at 73% in [11]; 81% in [12]; 99% in [13]; 87% in assay [14]; 123% in [15]; 112% in [16]. Further, the residual activity in [17] was determined as 112%.

In the case of `Cc1cc2ncc(-c3ccccc3)nc2cc1C`, the residual activity in assay [1] is 94%; in [18], 104%; in assay [19], 130%; in assay [2], 88%; in assay [20] it was 106%; in assay [3] it was 94%. Further, the residual activity in assay [4] amounted to 102%; in [5] it was 102%; in assay [6], 97%; in assay [7] it was 105%; in [8], 107%; in assay [9], 87%. Also, the residual activity in [10] was determined as 83%; in [11] it was 68%; in assay [12], 55%; in assay [13], 105%; in [14] it was 99%; in assay [15], 131%. For the same compound, the results for the residual activity in [16] and in assay [17] were 144% and 104%, respectively.

With `COc1cc2ncnc(N3CCN(C(=O)Nc4ccc(Oc5ccccc5)cc4)CC3)c2cc1OC`, the residual activity came out at 82% in assay [1]; 103% in assay [18]; 146% in [19]; 99% in assay [2]; 148% in assay [20]; 96% in [3]. Moreover, the residual activity in assay [4] was 96%; in assay [5] it was 95%; in assay [6], 77%; in [7], 95%; in assay [8], 102%; in [9] it was 79%. In addition, the residual activity in assay [10] is 82%; in [11], 79%; in assay [12] it was 71%; in [13], 91%; in assay [14], 85%; in assay [17] it was 116%.

In the case of `Nc1nc(Nc2ccc(S(N)(=O)=O)cc2)nn1C(=S)Nc1c(F)cccc1F`, the residual activity in assay [18] amounted to 3%; in assay [19], 2%; in assay [2], 4%; in [20], 0%; in [3], 30%; in assay [4] it was 47%. In addition, the residual activity in assay [5] was 12%; in [6] it was 0%; in assay [7], 25%; in [8], 21%; in [11], 10%; in assay [12], 4%. The residual activity in assay [13] came to 13%; in [14] it was 1%; in assay [15], 109%; in [16], 98%; in assay [17] it was 77%.
